Compound activity (PubChem BioAssay)
Wnt bcat act – activates Wnt/beta-catenin signaling in a reporter cell assay; activator, plate reader; activation, % at 9.35 µM; hit rate 1.2% among 300,000; AID 743398; in the data active = activation above about 30%, passing the limit was not always enough; inconclusive = no clear call, values can overlap the other calls;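 note: 0% = neutral control wells and 100% = positive control wells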
hgDAF-12 ag – hgDAF-12 agonism, primary luciferase screen; hit rate 1.8% among 370,000; activation, % at 6.8 µM; HEK293 GAL4-hgDAF12 UAS-luciferase reporter, agonist luminescence; normalized to butyrate control; AID 687014;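 active = activation above a cutoff set at the mean of all screened compounds plus 3 SD, cut at about 10% in these data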;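 note: 0% = DMSO wells and 100% = sodium butyrate wells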
hcDAF12 agonist – H. contortus DAF-12 activation, primary screen; HEK293 hcDAF-12 lit1-tk-luc reporter, luminescence; 0% DMSO, 100% Δ7-dafachronic acid; AID 652067; hit rate 1.4% among 370,000; activation, % at 6.8 µM;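 active = activation above the mean of all tested compounds plus 3 SD, cut at about 5.5% in these data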;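 note: 100% = response to 3 µM Δ7-dafachronic acid high control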
DAX1 inh – blocks DAX1 repression of SF-1 activated StAR promoter; HEK293T StAR-luciferase reporter, SF-1/DAX-1 repression relief; inhibition, % at 6.8 µM; hit rate 1.1% among 370,000;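 active = inhibition above the mean over all tested compounds plus 3 SD, cut at about 3.6% in these data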;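 note: 0% = DAX-1 cells with DMSO and 100% = cells lacking DAX-1 with DMSO; higher inhibition means more luminescence from relief of DAX-1 repression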
esBAF inh – SWI/SNF esBAF complex inhibition. mouse ES cells, Bmi1-luciferase knock-in reporter, 24 h; 100% = twice the neutral-well signal. reporter increase, % at 12.5 µM. hit rate 2% among 350,000; in the data active = activation above about 40%; inconclusive = no clear call, values can overlap the other calls;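 note: 0% = median of the plate's neutral control wells and 100% = double that signal; a rise in the Bmi1 reporter signal indicates esBAF inhibition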
ssDAF-12 act – activators of S. stercoralis DAF-12 nuclear receptor | hit rate 1% among 370,000 | activation, % at 6.8 µM | AID 652126 | HEK293 ssDAF-12/GRIP1 lit1-tk-luc reporter, luminescence; % of 3 µM dafachronic acid response;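 active = activation above the mean over all tested compounds plus 3 SD, cut at about 0.9% in these data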;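 note: 0% = DMSO-only wells and 100% = 3 µM delta7-dafachronic acid wells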
esBAF Ring1 qPCR – confirmation of esBAF inhibitors: Ring1 de-repression in mouse ESCs. mouse ESC E14, Ring1 mRNA RT-qPCR fold change. shares compounds with esBAF inh. AID 743176. fold change at 33 µM. 550 tested, under 10 active;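 active = Ring1 gene expression raised more than 2-fold over untreated cells in both replicates at either tested dose; inconclusive = only one replicate above 2-fold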;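 note: Ring1 transcript normalised to actin housekeeping signal by TaqMan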
Fgf4 repress – represses Fgf4 in mouse ESCs, confirming esBAF inhibition; shares compounds with esBAF inh; mouse ESC E14, Fgf4 mRNA qPCR fold change; stronger effect = lower value; Fgf4 expression fold change at 33 µM; hit rate 4% among 550;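 active = Fgf4 expression under 0.8 fold of control in both repeat measurements at one or both tested doses; inconclusive = under 0.8 fold in just a single repeat measurement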;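 note: Fgf4 transcript normalised to actin in duplex TaqMan qPCR; cells exposed to compound for 24 h before lysis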
esBAF Bmi1 qPCR – confirmation of esBAF inhibitors: Bmi1 de-repression in mouse ESCs. fold change at 33 µM. mouse ESE14 ES cells, Bmi1 mRNA qPCR fold; stronger effect = higher value. shares compounds with esBAF inh. 550 tested, under 10 active;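 active = Bmi1 expression fold change above 6 at either tested concentration, seen in replicate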;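 note: higher fold means more Bmi1 de-repression and stronger esBAF inhibition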
A549 cytotox – cytotoxicity in A549 cells; shares compounds with esBAF inh; plate reader; cell viability change % (negative = cytotoxic), % at 25 µM, hits read low; 550 tested, under 10 active; call rule not given here
HepG2 cytotox SP – HepG2 cell cytotoxicity at single point; shares compounds with esBAF inh; plate reader; stronger effect = lower value; activity change, negative = inhibition, % at 25 µM; hit rate 4% among 550; in the data active = activity change below about -50%
HEK293 tox SP – kills or reduces viability of HEK293 cells; shares compounds with esBAF inh; HEK293 cytotoxicity, plate reader; hit rate 3% among 550; activity change, negative = inhibition, % at 25 µM, hits read low; AID 743190; in the data active = activity change below about -38%, passing the limit was not always enough
DAX1 conf – NR0B1 (human) inhibition, confirmation; shares compounds with DAX1 inh; HEK293T StAR-promoter luciferase reporter, SF-1/DAX-1 repression; inhibition, % at 6.8 µM; hit rate 87% among 2,400; AID 652134;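 active = inhibition above the average of every tested compound plus 3 SD, cut at about 3.8% in these data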;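 note: 0% = DAX-1 cells with DMSO and 100% = no DAX-1 control cells with DMSO; active compounds raise luminescence by relieving repression of the StAR reporter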
Target sequence (P51843 whole entry, looked up): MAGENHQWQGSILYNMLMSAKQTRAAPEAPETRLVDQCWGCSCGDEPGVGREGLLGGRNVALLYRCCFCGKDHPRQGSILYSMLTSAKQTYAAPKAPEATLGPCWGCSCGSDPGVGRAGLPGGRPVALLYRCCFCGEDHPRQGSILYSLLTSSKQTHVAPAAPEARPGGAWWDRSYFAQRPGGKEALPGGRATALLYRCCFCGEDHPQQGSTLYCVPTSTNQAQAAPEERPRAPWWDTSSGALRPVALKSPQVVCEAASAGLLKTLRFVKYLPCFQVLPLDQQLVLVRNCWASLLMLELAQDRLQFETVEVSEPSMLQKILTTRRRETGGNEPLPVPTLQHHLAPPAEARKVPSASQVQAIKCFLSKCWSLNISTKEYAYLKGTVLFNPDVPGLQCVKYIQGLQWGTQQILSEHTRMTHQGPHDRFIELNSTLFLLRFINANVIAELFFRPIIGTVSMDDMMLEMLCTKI
SF1 AF2mut Luc – counter-screen for DAX1 inhibitors: nonselective inhibitors with SF-1 AF2 mutant | shares compounds with DAX1 inh | HEK293 StAR-luciferase, luminescence | inhibition, % at 6.8 µM | hit rate 78% among 2,400;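 active = inhibition above the mean of all tested compounds plus 3 SD, cut at about 3% in these data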;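 note: 0% = DAX-1 transfected cells with DMSO and 100% = cells without DAX-1 with DMSO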
LXR ag – LXR-beta agonism as hcDAF-12 counter-screen | shares compounds with hcDAF12 agonist | HEK293 Gal4-LXR tk-luc reporter, luminescence, 24 h; normalized: DMSO 0%, positive control 100% | activation, % at 6.8 µM | 3,400 tested, under 10 active | AID 743027;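 active = mean percent activation of the reporter above a cutoff set as the average over tested compounds plus their standard deviation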
hcDAF12 conf – hcDAF-12 agonism, confirmation assay. shares compounds with hcDAF12 agonist. HEK293 hcDAF-12 lit1-tk-luc reporter, luminescence; % of Δ7-dafachronic acid response. activation, % at 6.8 µM. hit rate 61% among 3,400. AID 743032;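 active = mean activation across triplicate tests above the threshold derived from the earlier primary screen, cut at about 5.5% in these data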;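 note: 0% = DMSO only wells and 100% = 3 µM Δ7-dafachronic acid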
hgDAF12 conf – confirmation of H. glycines DAF-12 agonists; shares compounds with hgDAF-12 ag; HEK293 GAL4-hgDAF12 luciferase reporter, agonist mode; percent of butyrate response; activation, % at 6.8 µM; hit rate 80% among 3,300; AID 743050;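 active = mean activation over triplicate wells above the hit cutoff derived from the earlier primary screen, cut at about 11% in these data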;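 note: 0% = DMSO low control and 100% = 2 mM sodium butyrate high control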
LXR ag 2 – activates human LXR-beta, counter-screen for DAF-12 agonists; shares compounds with hgDAF-12 ag; HEK293 Gal4-LXR luciferase reporter, 24 h; activation, % at 6.8 µM; 3,300 tested, under 10 active;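 active = mean activation of the triplicate above a set limit carried over from the primary screen, none filed active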
Numbers without * were called inactive; ? = inconclusive; nt = no result shown. Sampled rows, rich in hits. Any-hit rate of the full collection: about 4.2%.

SMILES	Wnt bcat act	hgDAF-12 ag	hcDAF12 agonist	DAX1 inh	esBAF inh	ssDAF-12 act	esBAF Ring1 qPCR	Fgf4 repress	esBAF Bmi1 qPCR	A549 cytotox	HepG2 cytotox SP	HEK293 tox SP	hgDAF12 conf	LXR ag 2	others
COc1ccc(CN(C)C[C@H]2OCCCC[C@H](C)Oc3ccc(NC(=O)c4ccncc4)cc3C(=O)N([C@@H](C)CO)C[C@@H]2C)cc1	nt	nt	nt	nt	-9	nt	nt	nt	nt	nt	nt	nt	nt	nt
C/C(CC(=O)Nc1ccc(C)c(Cl)c1)=N\NC(=O)Cc1ccccc1	nt	1	-2	0	-3	-1	nt	nt	nt	nt	nt	nt	nt	nt
Cc1ccn2c(CC(C)(C)C)c(-c3ccc(F)cc3)nc2c1	55*	10	6.7*	5.6*	65*	1	1.2	0.97	2.1	-11	4	-2	nt	nt	DAX1 conf=8.8*;SF1 AF2mut Luc=6.6*;LXR ag=1;hcDAF12 conf=4
OC(c1ccccc1)c1nc(/C=C/c2ccccc2)cs1 (configuration not stated)	2	16*	5	3	59*	-1	1.6	?	1.6	6	-5	-6	11*	0
CC1CCN(C(=O)CCc2nnc(-c3ccccc3)o2)CC1	?	14*	1	1	74*	0	0.94	0.94	1.3	-3	-10	-6	11*	0
O=C(CNC(=O)N1CC(=O)Nc2ccccc21)Nc1ccccc1	1	6	3	3	2	0	nt	nt	nt	nt	nt	nt	nt	nt
O=C1c2cccc3cccc(c23)C(=O)N1c1ccccc1Cl	0	-4	-3	-1	-1	-1	nt	nt	nt	nt	nt	nt	nt	nt
Fc1cc(Cl)cc2ccc(-c3ccccc3)nc12	6	15*	3	2	56*	1	1.5	0.98	1.8	9	67	-5	9	0
CCOC(=O)c1c(C)c(C(=O)Nc2ccc3c(c2)OCO3)c(C)n1C	-4	3	0	0	18	-1	nt	nt	nt	nt	nt	nt	nt	nt
O=C(Nc1ccccc1)Nc1ccc2c(c1)CCC2	1	16*	5	10*	49*	1	nt	nt	nt	nt	nt	nt	15*	1	DAX1 conf=7.5*;SF1 AF2mut Luc=5.0*
CCCn1c(=N)n(CC(=O)c2cccs2)c2ccccc21	-4	-3	-4	0	-2	-1	nt	nt	nt	nt	nt	nt	nt	nt
O=C(Nc1nc2ccc(Cl)cc2s1)c1cccc(N2C(=O)CCC2=O)c1	?	14*	5	5.0*	67*	0	1.7	1	1.3	-12	11	0	10	0	DAX1 conf=7.6*;SF1 AF2mut Luc=4.1*
Cn1c(C(=O)NCCCN2CCOCC2)cc2c(=O)n(C)c3ccccc3c21	-1	-2	-1	1	-3	-1	nt	nt	nt	nt	nt	nt	nt	nt
C[C@@H]1CCCCO[C@H](CN(C)C(=O)Nc2ccccc2)[C@H](C)CN([C@H](C)CO)C(=O)c2cc(NS(=O)(=O)c3cccs3)ccc2O1	nt	nt	nt	nt	-3	nt	nt	nt	nt	nt	nt	nt	nt	nt
CC(=O)Nc1nc(-c2ccc(-c3ccccc3)cc2)cs1	40*	4	1	4.5*	68*	-1	0.95	0.89	1.5	-12	-35	0	nt	nt	DAX1 conf=5.9*;SF1 AF2mut Luc=4.5*
O=C(Nc1ncccc1O)c1ccc2c(c1)OCO2	54*	37*	4	17*	3	0	nt	nt	nt	nt	nt	nt	39*	0	DAX1 conf=27*;SF1 AF2mut Luc=14*
Cc1ccc(C)c(N2CCN(C(=O)CCc3nc(-c4cccc(Cl)c4)no3)CC2)c1	0	10	4	5.1*	90*	1	1.1	1.2	0.86	2	-37	0	nt	nt	DAX1 conf=5.8*;SF1 AF2mut Luc=3.6*
O=C(CC(NC(=O)OCc1ccccc1)c1nn[nH]n1)OCc1ccccc1 (configuration not stated)	15	13*	3	2	75*	1	1.3	0.97	1.5	-9	-17	-3	11*	1
Cc1ccc(SCCN2CCC(C)CCC2=O)cc1 (configuration not stated)	28	14*	3	2	83*	0	0.98	?	1.2	-11	-44	-20	17*	1
NNC(=S)Nc1ccc(Cl)cc1	-1	3	1	0	-3	0	nt	nt	nt	nt	nt	nt	nt	nt
COc1ccc(NC(=O)Nc2ccc(Br)cn2)cc1OC	-1	1	1	0	17	-1	nt	nt	nt	nt	nt	nt	nt	nt
O=C(CC1CCCCC1)Nc1ccc(-c2ccc3nncn3n2)cc1	-4	-1	-2	0	nt	-1	nt	nt	nt	nt	nt	nt	nt	nt
COc1ccc2c(CN(C)Cc3ccccc3)cc(=O)oc2c1	16	15*	2	7.2*	57*	1	1.1	0.88	1.8	-13	-65*	-19	15*	1	DAX1 conf=7.6*;SF1 AF2mut Luc=4.1*
COc1ccc(NC(=O)N(C)C[C@H]2OCCCC[C@@H](C)Oc3ccc(NS(=O)(=O)c4cccs4)cc3C(=O)N([C@@H](C)CO)C[C@H]2C)cc1	nt	nt	nt	nt	0	nt	nt	nt	nt	nt	nt	nt	nt	nt
COCC#Cc1cnc2c(c1)C(=O)N([C@@H](C)CO)C[C@@H](C)[C@H](CN(C)S(C)(=O)=O)O2	nt	nt	nt	nt	8	nt	nt	nt	nt	nt	nt	nt	nt	nt
